Experimental data from article PMC5540273 (PLoS ONE, 2017).

Tested on: BRSK2
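Also: kd values determined as follow-up on hits from a single-replicate KINOMEscan panel screen.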

| Structure (SMILES) | Kd [µM] |
| --- | --- |
| c1ccc(-c2ccnc3[nH]ccc23)cc1 [SB-693578] | > 10 |
| O=c1cc(N2CCOCC2)nc2n(Cc3ccccc3F)ccn12 [GSK2297428] | > 10 |
| COc1cccc(NC(=O)Nc2ccc(C)c(-c3ccc(C(=O)Nc4ccncc4)cc3)c2)c1 [GSK1398474] | > 10 |
| Cc1ccccc1Cn1ccn2c(=O)cc(N3CCOCC3)nc12 [GSK2269905] | > 10 |
| COc1ccc(-c2coc3ccc(-c4nnc(C)o4)cc23)cc1 | > 10 |

Tested on: BUB1

| Structure (SMILES) | Kd [µM] |
| --- | --- |
| CCCCc1nn2ncccc2c1-c1ccnc(NC2CC2)n1 [GW684374] | 3.3 |
| Fc1ccc(-c2nc[nH]c2-c2ccncc2)cc1 [SB-217360] | 0.89 |
| COc1ccc2cc(-c3nc(-c4ccccc4C(C)C)[nH]c3-c3ccncc3)ccc2c1 [SB-660566] | 0.47 |
| COc1cc2ncnc(Nc3cccc(Br)c3)c2cc1OC.Cl [GI230329] | 0.13 |
| CSc1ccc(-c2nc3n(c2-c2ccncc2)CCC3)cc1 [SKF-105561] | 0.26 |
| CS(=O)(=O)Cc1ccc(Nc2nccc(-c3c(-c4cccc(NC(=O)C5CCCCC5)c4)nn4ncccc34)n2)cc1 [GSK350559] | 0.029 |

Tested on: CAMK2A

| Structure (SMILES) | Kd [µM] |
| --- | --- |
| COC(=O)c1cccc(NC(=O)NC2CCN(c3ccnc(Nc4ccc(OC)cc4)n3)C2)c1 (stereo not shown) [GSK1379746] | > 10 |
| CNc1nc(-c2ccc3c(N)n[nH]c3c2)cc(N2C[C@@H](C(=O)Nc3ccccc3)CC[C@H]2C)n1 [GSK2298859] | > 10 |
| O=C(Nc1n[nH]c2nc(-c3cccs3)c(Br)cc12)C1CC1 [SB-735297] | > 10 |
| Cc1ccc(NC(=O)c2ccc(Cl)cc2)cc1-c1ccc(C(=O)Nc2ccncc2)cc1 [GSK1398467] | > 10 |

Tested on: CAMK2B

| Structure (SMILES) | Kd [µM] |
| --- | --- |
| COC(=O)c1cccc(NC(=O)NC2CCN(c3ccnc(Nc4ccc(OC)cc4)n3)C2)c1 (stereo not shown) [GSK1379746] | > 10 |
| CNc1nc(-c2ccc3c(N)n[nH]c3c2)cc(N2C[C@@H](C(=O)Nc3ccccc3)CC[C@H]2C)n1 [GSK2298859] | > 10 |
| O=C(Nc1n[nH]c2nc(-c3cccs3)c(Br)cc12)C1CC1 [SB-735297] | > 10 |
| Cc1ccc(NC(=O)c2ccc(Cl)cc2)cc1-c1ccc(C(=O)Nc2ccncc2)cc1 [GSK1398467] | > 10 |
